Most compounds without a hit are left out; they make up all but 3.7% or so of the library.
Rv3671c inh: Rv3671c (M. tuberculosis) protease inhibition; P9WHR9; inhibition, % at 5.96 µM; 320,000 tested, 0.048% active; AID 2606; in the data active means inhibition above about 38%;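 further: extracellular domain of Rv3671c used as enzyme; 0% = enzyme with DMSO and 100% = no enzyme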
FadD28 binding: blocks FadD28 binding to the bisubstrate probe. fluorescence polarization. inhibition, % at 12.5 µM. 360,000 tested, 0.22% active. AID 588549; in the data active means inhibition above about 8.5%, passing the limit was not always enough
Mtb bLac sens: beta-lactam sensitization of Mtb H37Rv; AID 434955; M. tuberculosis H37Rv growth with meropenem, percent inhibition; inhibition, % at 25 µM; 330,000 tested, 0.27% active; call rule not given here;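 further: growth measured after seven days incubation then overnight dye step; 0% = bacteria only wells and 100% = bacteria with antibiotic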
FBA Mtb inh: inhibits M. tuberculosis FBA enzyme; purified M. tuberculosis FBA, fluorescence read-out; P9WQA3; inhibition, % at 1 µM; 360,000 tested, 2.3% active; AID 588726;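 further: 0% = vehicle and 100% = reference inhibitor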
Target sequence (P9WQA3 whole entry, looked up): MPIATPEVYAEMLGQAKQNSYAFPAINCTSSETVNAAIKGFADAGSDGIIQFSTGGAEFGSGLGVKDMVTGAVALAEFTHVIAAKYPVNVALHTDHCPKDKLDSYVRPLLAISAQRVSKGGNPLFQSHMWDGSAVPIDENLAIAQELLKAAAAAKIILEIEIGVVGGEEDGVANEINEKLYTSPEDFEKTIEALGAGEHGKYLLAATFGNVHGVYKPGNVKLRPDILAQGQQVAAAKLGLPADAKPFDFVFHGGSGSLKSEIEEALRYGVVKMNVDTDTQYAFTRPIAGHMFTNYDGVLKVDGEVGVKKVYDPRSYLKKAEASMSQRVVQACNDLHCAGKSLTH
UGM FP inh: blocks M. tuberculosis UGM enzyme; purified UGM, fluorescence polarization probe displacement; 320,000 tested, 0.06% active; inhibition, % at 10 µM; P9WIQ1; AID 504406; in the data active means inhibition above about 10%, passing the limit was not always enough
GDH-TPI counter-1: inhibits GDH-TPI coupling enzymes, artifact for Mtb FBA screen; AID 588335; GDH-TPI coupled enzyme counterscreen, NADH absorbance; 360,000 tested, 1.2% active; inhibition, % at 4.8 µM; in the data active means inhibition above about 30%;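 further: 0% = DMSO wells and 100% = wells lacking the enzyme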
Mtb FBA inh conf: confirmation of M. tuberculosis fructose-bisphosphate aldolase inhibitors; shares compounds with FBA Mtb inh; purified M. tuberculosis FBA, fluorescence read-out; inhibition, % at 1 µM; 5,600 tested, 78% active; AID 651616;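 further: 0% = vehicle wells and 100% = reference inhibitor wells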
GDH-TPI counter-2: GDH-TPI inhibition counter-screen for FBA inhibitors | shares compounds with FBA Mtb inh | GDH-TPI coupled enzyme counterscreen, fluorescence | inhibition, % at 1 µM | 5,600 tested, 81% active; in the data active means inhibition above about 10%
GDH-TPI dose: GDH-TPI dose response counter-screen for Mtb FBA; shares compounds with FBA Mtb inh; GDH-TPI coupled enzyme assay, fluorescence, artifact counterscreen; IC50, µM; 170 tested, 79% active; call rule not given here
* hit, by the source's call; ? = inconclusive; / = not tested or not shown; + = active, no number. Unless noted, no stated cut-off is given here; in the data, active means inhibition above about 27%; inactive means the rest.

SMILES | Rv3671c inh | FadD28 binding | Mtb bLac sens | FBA Mtb inh | UGM FP inh | GDH-TPI counter-1 | Mtb FBA inh conf | GDH-TPI counter-2 | others
Cc1cc(=O)oc(C)c1C(=O)NCC(C)C | -2 | -1 | 4 | 2 | 1 | 7 | / | /
COc1ccc(-c2ccc(NC(=O)c3ccco3)cc2)nn1 | -12 | -3 | -10 | -1 | 3 | 6 | / | /
Cc1ccc(F)cc1-c1nc(NCC2CC2)nc2ccsc12 | / | -6 | / | 46* | / | 10 | 70* | 56*
CCOC(=O)N1CCN(C(=O)C2CCN(C(=O)c3ccccc3C)CC2)CC1 | / | -1 | / | 1 | / | 8 | / | /
O=S1(=O)CC(N2CCN(CC3CC3)CC2)CN1Cc1ccc(F)cc1 (stereo unspecified) | / | -3 | / | -1 | / | / | / | /
COC(=O)C1=CN(Cc2ccc(OC)c(OC)c2)C=C(C(=O)OC)C1c1ccccc1F | / | -1 | 3 | 91* | 1 | 2 | 61* | 47*
Nc1ccn([C@@H]2O[C@H](CNC(=O)[C@H]3CCC(=O)N3)[C@@H](O)[C@H]2O)c(=O)n1 | / | -2 | / | 1 | / | 8 | / | /
CCC1(O)C(=O)OCc2c1cc1n(c2=O)Cc2cc3cc(O)ccc3nc2-1 (stereo unspecified) | / | -3 | / | 29* | / | 27 | 133* | 120*
CC(=O)Nc1ccc(NC(=O)C2Cc3c(-c4ccc5c(c4)OCO5)ccnc3O2)cc1 (stereo unspecified) | / | -5 | / | 33* | / | 6 | 9 | 1
CC(=O)c1cc2c(ccc3ccccc32)oc1=O | / | -3 | 25 | 50* | 0 | 11 | 73* | 60*
COc1ccc2c(c1)cc(C(=O)N[C@@H](Cc1ccccc1)C(=O)N[C@@H](C)C(=O)O)n2C | 1 | 0 | -6 | 59* | 3 | 15 | 31* | 9 | GDH-TPI dose=2.5*
COc1cc(OC)cc(-c2c(-c3ccc(F)cc3)c3cc(-c4cccc5[nH]ccc45)ccc3n2C)c1 | 5 | 0 | 8 | 48* | -1 | 29 | 5 | -9
CCCCN(CCCNC(=O)c1c(C)cc(=O)oc1C)c1ccccc1 | 0 | 1 | -7 | -1 | -5 | 5 | / | /
Nn1c(SCc2ccccc2F)nnc1-c1ccccn1 | -2 | -1 | 4 | 42* | 1 | 9 | 81* | 71*
C/C(N)=C(/C#N)C(=O)COC(=O)c1cccc2ccccc12 | -10 | -3 | 1 | 28* | -1 | 5 | 73* | 55*
C=CCC(=O)N1CCCC(CCC(=O)NCc2ccccc2F)C1 (stereo unspecified) | -7 | 0 | 6 | 33* | -3 | -3 | 46* | 47*
O=C(Nc1cccc2ccccc12)N(CCO)C1CCS(=O)(=O)C1 (stereo unspecified) | 3 | -1 | 6 | 61* | 2 | 3 | 108* | 105*
CN(C)CCN(C(=O)c1cccc2ccccc12)c1nc2cc3c(cc2s1)OCO3 | 2 | -2 | 9 | -1 | 3 | 12 | / | /
CCN(CC(=O)Nc1ccc(NC(C)=O)cc1)CC(=O)Nc1cc(C)on1 | 4 | -1 | -6 | 1 | 2 | 8 | / | /
CC1(C(=O)NS(=O)(=O)c2ccccc2OC(F)(F)F)CCN1C(=O)c1ccccc1 (stereo unspecified) | / | -2 | / | 2 | / | 9 | / | /
Cc1ccc2[nH]c(-c3cccc(F)c3)cc(=O)c2c1 | -10 | -1 | 2 | 11 | -2 | 15 | / | /
COC(=O)C(C)NC(=S)N1CCN(c2c(F)cc3c(=O)c(C(=O)O)cn(C4CC4)c3c2OC)CC1C (stereo unspecified) | -2 | -2 | 100 | 30* | -3 | 27 | + | +
O=c1oc2c3c4c(cc2s1)CCCN4CCC3 | -11 | 0 | 0 | -1 | 0 | 10 | / | /
CSc1ccccc1NC(=O)c1cnc2scc(C)n2c1=O | -3 | -7 | -2 | -1 | -1 | 28 | / | /
CC[C@@]1(O)C(=O)OCc2c1cc1n(c2=O)Cc2cc3ccccc3nc2-1 | -5 | / | 1 | / | 1 | / | / | /
SMILES | Rv3671c inh | FadD28 binding | Mtb bLac sens | FBA Mtb inh | UGM FP inh | GDH-TPI counter-1 | Mtb FBA inh conf | GDH-TPI counter-2 | others
CCOc1ccc(C2C(C(=O)OC)=CN(C(C)c3ccccc3)C=C2C(=O)OC)cc1 (stereo unspecified) | 1 | -1 | 5 | 71* | -1 | -4 | + | +
COc1cc(CNc2ncnc3c2ncn3[C@H]2CN(Cc3ccccc3)C[C@@H](COC(C)=O)O2)cc(OC)c1OC | / | -1 | / | 1 | / | 1 | / | /
CC1(C)Cc2c(C#N)c(NCCO)nc(-c3ccco3)c2CO1 | -8 | -3 | 2 | 59* | 1 | 14 | 32* | 20*
Cc1c(NCc2cccnc2)cccc1C(=O)O | -1 | -1 | -6 | 100* | 3 | -2 | 112* | 100*
Cc1cc(C)cc(Oc2coc3cc(O)ccc3c2=O)c1 | -12 | -3 | 0 | 24 | -2 | 1 | / | /
COc1ccc(-c2c(-c3ccccc3OC)oc3ccccc23)cc1F | -3 | 0 | 12 | 17 | 0 | 16 | / | /
Cc1cc2[nH]c(=O)c(=O)[nH]c2cc1S(=O)(=O)NCC(C)c1ccccc1 (stereo unspecified) | / | -1 | / | 24 | / | 18 | / | /
CSc1ncc(C(=O)Nc2cccc(S(N)(=O)=O)c2)n1-c1ccccc1 | 6 | -1 | 2 | 39* | 1 | -3 | 168* | 132*
Cc1cnc(NC(=O)c2ccc3ncsc3c2)s1 | / | -1 | / | 7 | / | 7 | / | /
COc1ccc2cc(C(=O)C3CCCN(C(=O)c4cc5nc(C)cc(C)n5n4)C3)ccc2c1 (stereo unspecified) | -1 | -3 | -7 | 75* | 4 | 6 | 97* | 87*
CC1=C(C(=O)Nc2ccccn2)C(c2cn(C)nc2C)C2=C(CCCC2=O)N1 (stereo unspecified) | 0 | -1 | 2 | 37* | -2 | 14 | + | 171*
FC(F)(F)c1cc(-c2ccccc2)nc2ncnn12 | 2 | 1 | 2 | 34* | 1 | 1 | 0 | -3
COCCN1C[C@@H](CO)O[C@@H](n2cnc3c(N(C)C(C)C)ncnc32)C1 | / | -1 | / | -1 | / | 6 | / | /
COc1ccc(S(=O)(=O)Nc2cccc3c2O[C@H](CN(C)C(=O)Nc2c(C)noc2C)[C@@H](C)CN([C@H](C)CO)C3=O)cc1 | -6 | -3 | -6 | -1 | 0 | -2 | / | /
COc1ccccc1C=NNC(=O)c1ccncc1 | / | 0 | / | 1 | / | 26 | / | /
CCOc1c2ccc(C(=O)NCc3ccco3)cc2nn1CCOC | 11 | 0 | -4 | 39* | 0 | 6 | + | +
COCC(=O)N(Cc1cc2ccc(C)cc2[nH]c1=O)c1ccc(OC)cc1 | 5 | -2 | -6 | 62* | 0 | 8 | 139* | 128*
O=C(NN=Cc1cc(Br)c(O)c(Br)c1)c1ccccc1NS(=O)(=O)c1cccs1 | 6 | ? | 7 | 79* | 1 | 48* | 165* | 135*
O=C(Nc1c(-c2ccccc2)nc2ccccn12)c1ccccc1 | 1 | 0 | 1 | -1 | -2 | 1 | / | /
Cc1c(C)c2c(OCC(=O)NCC(O)c3ccccc3)cc3c(c2oc1=O)CCC(C)(C)O3 (stereo unspecified) | -5 | -1 | 2 | 19 | 2 | 15 | / | /
